CCHF vOTU inh: CCHFV vOTU protease inhibitors, primary screen, biochemical, Pep-AMC substrate, fluorescence. Crimean-Congo hemorrhagic fever virus L polyprotein viral ovarian tumor (vOTU) protease …. inhibition, % at 11.5 µM. 370,000 tested, 0.55% active; in the data active = inhibition above about 30%
ugtP null kill: growth inhibition of ugtP-null S. aureus, primary screen, RN4220 ugtP deletion, OD600; 16 h; growth inhibition, % (no concentration beside the values); 330,000 tested, 0.54% active; in the data active = growth inhibition above about 68%
RN4220 kill: growth inhibition of S. aureus RN4220, primary screen, OD600 | AID 1259311, 2017 | 330,000 tested, 0.33% active | inhibition, % (no concentration beside the values) | 16 h; in the data active = inhibition above about 85%
PfHsp40 yeast: rescue of yeast from PfHsp40 toxicity, primary screen, S. cerevisiae, ATP luminescence; S. cerevisiae expressing PfHsp40, growth rescue; growth rescue, % at 12.5 µM; 340,000 tested, 0.68% active; in the data active = growth rescue above about 28%, passing the limit was not always enough; inconclusive = no clear call, values can overlap the other calls;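 also: yeast W303a lacking pdr1 and pdr3 grown in galactose medium; growth measured after three days at 30 °C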
PrPC TRFRET: inhibitors of human cell surface prion protein PrPC, primary screen, cell-based, TR-FRET | Major prion protein (Homo sapiens), P04156 | TR-FRET read-out | inhibition, % at 13.8 µM | 370,000 tested, 0.43% active | AID 720596, 2013; in the data active = inhibition above about 24%
PrP UTR inh: inhibition of PrP 5' UTR reporter expression; cell-based PrP 5' UTR mRNA reporter, plate reader; AID 488862, 2010; 340,000 tested, 0.35% active; inhibition, % (concentration not given with the values); in the data active = inhibition above about 52%
PrP 5UTR single: prion 5' UTR mRNA inhibition, cherry-pick retest | shares compounds with PrP UTR inh | cell-based prion protein 5' UTR reporter, plate reader | inhibition, % at 2.5 µM | 1,100 tested, 48% active | AID 504592, 2011; in the data active = inhibition above about 54%; inconclusive = no clear call, values can overlap the other calls
A number is an active result; – = inactive; ? = inconclusive; · = no result shown. The list is not random: actives were taken first. Their share in the collection is about 2.1%.

SMILES | CCHF vOTU inh | ugtP null kill | RN4220 kill | PfHsp40 yeast | PrPC TRFRET | PrP UTR inh | PrP 5UTR single
Cc1cccc(C2C3C(=O)N(Cc4ccccc4)C(=O)C3[C@]3(Cc4ccc(Cl)cc4)C(=O)N(c4cccc(Cl)c4)C(=O)N23)c1 (stereo partly drawn) | · | – | – | · | · | · | ·
O=C(NC(=S)Nc1ccccc1N1CCCCC1)c1cccs1 | – | – | – | – | – | – | ·
O=C(NN=Cc1cc(Cl)ccc1O)c1ccccc1Br | · | – | – | · | · | · | ·
O=c1cc(-c2ccccc2)nc(SCc2ccccc2)[nH]1 | – | – | – | – | – | – | ·
COc1ccc(S(=O)(=O)Cc2ccc(C(=O)N3CCOCC3)o2)cc1 | – | – | – | – | – | 70.9 | –
O=C(O)c1cccc(COc2ccc3c(c2)CCC3)c1 | – | – | – | – | – | 82.2 | 88.3
Nc1nc2n(n1)C(=O)CC(c1ccccc1[N+](=O)[O-])N2 (stereo not drawn) | – | – | – | – | – | 78 | –
O=C(CN1C(=O)c2ccccc2S1(=O)=O)c1ccc(Cl)cc1Cl | – | · | · | – | – | 79.2 | 81.6
O=C(NCc1ccc2c(c1)OCO2)C1CCCN(S(=O)(=O)c2cccc3cccnc23)C1 (stereo not drawn) | – | – | – | – | – | 77.7 | ?
Cc1cccc(C=Nn2c(C)nc3ccccc3c2=O)c1 | · | – | – | · | · | · | ·
COC(=O)c1oc2ccc(Br)cc2c1NC(=O)CCCN1C(=O)c2ccccc2C1=O | – | – | – | – | – | 57 | –
COCC=CC1=CC2=CC(=O)C(C)(OC(=O)c3cnc4ccccc4n3)C(=O)C2=CN1c1ccc(OC)cc1 (stereo not drawn) | · | – | – | · | · | · | ·
C=C(C)C1CC=C(C)C(=NNC(=O)CNc2ccccc2OC)C1 (stereo not drawn) | · | – | – | · | · | · | ·
O=C(NC1CCCCC1)c1n[nH]c2c1CCCCC2 | – | · | · | – | – | 79 | 59
O=C1Nc2ccccc2C1=NN=Cc1cccc(O)c1 | · | – | – | · | · | · | ·
COc1cc2c(cc1OC)[C@@H](NC(=O)CCC1CCCCC1)[C@H](O)C2 | – | – | – | – | – | – | ·
COc1cc(C=C2N=C(c3ccccc3)OC2=O)c(F)cc1OCc1ccccc1 | · | – | – | · | · | · | ·
CN(C(=O)COC(=O)c1ccc(Cl)nc1)C1CCS(=O)(=O)C1 (stereo not drawn) | – | – | – | – | – | 68 | –
S=c1[nH]nc(C2CCCCC2)n1N=Cc1ccc(Br)cc1 | · | – | – | · | · | · | ·
COc1ccccc1C(=O)N1CCCC1(C#N)c1ccccc1 (stereo not drawn) | – | – | – | – | – | 82.7 | –
COC1C(C)OC(OC2CC(C)(O)Cc3cc4c(c(O)c32)C(=O)c2c(O)cc3c(c2C4=O)OC2OC3(C)C(O)C(N(C)C)C2O)C(OC)C1(C)OC (stereo not drawn) | – | · | · | – | – | 90 | 81
C[C@]12CCC(=O)C[C@@H]1CC[C@@H]1[C@@H]2CC[C@]2(C)C=CC[C@@H]12 | – | · | · | – | – | 66 | –
CCN(CC)c1ccc(C=NNc2ccccc2)c(O)c1 | · | – | – | · | · | · | ·
N#C/C(=C\c1ccc[nH]1)C(=O)Nc1ccccc1F | – | – | – | – | – | – | ·
C=CCOC(=O)C1=C[C@@H](c2coc3ccccc3c2=O)C[C@@H](OCCCCO)O1 | – | – | – | – | – | – | ·
SMILES | CCHF vOTU inh | ugtP null kill | RN4220 kill | PfHsp40 yeast | PrPC TRFRET | PrP UTR inh | PrP 5UTR single
Cc1ccccc1CSc1nnc([C@@H]2CCCN2)o1 | – | – | – | – | – | 74 | –
O=C1c2ccccc2C(=O)C1c1ccnc2ccccc12 | – | – | – | – | – | 57.7 | –
O=c1c(Cl)c(N2CCCCC2)cnn1-c1nc2ccccc2[nH]1 | – | – | – | – | – | 75 | 69
O=C(N/N=C/c1ccccc1)c1[nH]c2ccc(Br)cc2c1-c1ccccc1 | – | · | · | – | – | 59 | 88
CCOC(=O)C1(CC2CCCCO2)CCN(Cc2ccc(OC)cc2F)CC1 (stereo not drawn) | – | – | – | – | – | 80 | –
Cc1cccc(/C=N\NC(=O)c2ccc(Cl)cc2)c1O | – | · | · | · | – | – | ·
O=C(NCc1ccccn1)c1ccc(Cn2c(=S)[nH]c3ccc(Br)cc3c2=O)cc1 | – | – | – | – | – | 71.4 | –
CCCc1c(C(=O)Nc2ccc(C(F)(F)F)cc2)cnn1-c1ccccc1 | – | – | – | – | – | 65 | –
Cc1ccc2c(c1)C1C(CO2)C(c2ccccc2)[C@]2(C)C(=O)Nc3cc(F)ccc3C(=O)N12 (stereo partly drawn) | · | – | – | · | · | · | ·
CCCCCCn1ccc(=N)cc1 | – | – | – | – | – | – | ·
CCN(C(=O)c1cc2cc(OC)ccc2oc1=O)c1ccccc1 | – | – | – | – | – | 67 | ?
CN(C(=O)c1cc2ccccc2oc1=O)C1(C)CCS(=O)(=O)C1 (stereo not drawn) | – | – | – | – | – | 81 | –
CC1CN(C(C)CO)C(=O)c2cccc(NC(=O)NC3CCCCC3)c2OC1CN(C)S(=O)(=O)c1cccs1 (stereo not drawn) | · | – | – | · | · | · | ·
Oc1ccc(/C=C/c2ccc3ccccc3n2)cc1 | – | – | – | – | – | 57 | ?
O=[N+]([O-])c1ccc(Nc2ccccc2)c2nonc12 | – | · | · | – | – | – | ·
CN1CCN(c2ccc(Cl)cc2NC(=O)c2nn(-c3ccccc3)c(=O)c3ccccc23)CC1 | – | – | – | – | – | – | ·
O=C(OCCNC(=O)c1cc2ccccc2oc1=O)c1cccnc1 | – | – | – | – | – | 66 | –
CN[C@H]1CCc2cc(OC)c(OC)c(OC)c2-c2ccc(N(C)CC(OC)OC)c(=O)cc21 | – | – | – | – | – | · | ·
COc1ccccc1OCCC(=O)OCC(=O)NCc1ccc(F)cc1 | – | – | – | – | – | 88 | –
O=C(O)C1(Br)CC12c1ccccc1-c1ccccc12 (stereo not drawn) | – | · | · | – | – | 54 | –
COC1=C(C)C(=O)C2=C(C1=O)C(CO)N1C(C#N)C3CC4C(C1C2N1CCOC41)N3C (stereo not drawn) | – | · | · | – | – | 76.5 | 92.0
NCCCCNCCCN | – | · | · | – | – | – | ·
Cc1cc(NN=Cc2ccc(Br)cc2)nc(-n2nc(C)cc2C)n1 | · | – | – | · | · | · | ·
O=S(=O)(c1ccc(F)cc1)N1CCN(c2ncnc3c2cnn3-c2ccccc2)CC1 | – | – | – | – | – | – | ·
O=C(CC1CC=CCCC(=O)OCC(Cc2ccccc2)NC1=O)NC(CO)Cc1ccccc1 (stereo not drawn) | · | – | – | · | · | · | ·
CC(=NNc1nc(C(=O)O)cs1)c1ccccc1 | · | – | – | · | · | · | ·
COc1cc2c(c(OC)c1OC)-c1ccc(OC)c(=O)cc1[C@@H](N(C)CC#CCO)CC2 | – | · | · | – | – | 80.2 | 90.8
O=[N+]([O-])c1cc(Cl)cc(C=NNC(=S)Nc2cc(S(=O)(=O)N3CCOCC3)ccc2Cl)c1O | · | – | – | · | · | · | ·
Cc1ccccc1OCC(=O)Nc1cccc(C(=O)O)c1 | – | – | – | – | – | 76.0 | 77.5
